Assay [1] addresses DNA repair nuclease/redox regulator APEX1 (Homo sapiens) (UniProt P27695). The assay can be described thus: qHTS Validation Assay for Inhibitors of the Human Apurinic/apyrimidinic Endonuclease 1 (APE1) (AID 1705; also: potency is read from the fitted curve at half-maximal effect). Put shortly: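 qHTS, 1536-well. APE1 + cpd 15 min RT → 50 nM TAMRA/BHQ-2 THF-abasic dsDNA substrate → kinetic fluorescence, 3 reads/60 s; delta(read3−read1) = reaction progress. No-enzyme buffer = negative control.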
(qHTS replaces the single test concentration by a dilution series.)

The nature of assay [2]: Counterscreen for APE1 Inhibitors: Fluorescent Dye Displacement Validation Assay (AID 1707). The method in brief:
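Compounds are scored by their ability to displace Thiazole Orange (250 nM) from a 50 nM TAMRA-tagged duplex bearing a tetrahydrofuran abasic site. Buffer is 50 mM Tris-HCl pH7.5, 50mM NaCl, 2 mM MgCl2, 0.01% Tween-20.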
Background: Counterscreens check selectivity or assay interference.

The nature of assay [3]: qHTS for differential inhibitors of proliferation of Plasmodium falciparum line 7G8 (AID 1815).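 Also: parasite growth measured after three days of incubation.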 Also: potency is read from the fitted curve at half-maximal effect.
Assay [4] can be described thus: qHTS for differential inhibitors of proliferation of Plasmodium falciparum line GB4 (AID 1816).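 Also: parasite growth measured after 72 h incubation.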 Also: potency is read from the fitted curve at half-maximal effect. The following applies: Potency: Plasmodium falciparum GB4 proliferation inhibition.
Assay [5] can be described thus: qHTS for differential inhibitors of proliferation of Plasmodium falciparum line Dd2 (AID 1882). Also: nearly all actives have a fitted effect of over 65% in size. Also: potency is read from the fitted curve at half-maximal effect. To be noted: Potency: Plasmodium falciparum Dd2 proliferation inhibition. Put shortly:
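SYBR Green I DNA fluorescence read-out, ex 485/em 535 nm. Signals were normalized to 0.29 uM artemisinin and DMSO wells, then corrected using vehicle-only plates flanking each stack. Parasite growth ran 72 h in erythrocytes before lysis.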

Assay [6] in a line: qHTS for differential inhibitors of proliferation of Plasmodium falciparum line W2 (AID 1883).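 Also: potency is read from the fitted curve at half-maximal effect; parasites grown with compound for 72 h before lysis and staining.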 The following applies: Potency: Plasmodium falciparum W2 proliferation inhibition.
Assay [7] addresses Ferritin light chain (Equus caballus) (UniProt P02791). The assay is described as follows: qHTS Validation Assay for Identification of Novel General Anesthetics (AID 2323). Also: series mostly up to about 77 µM. The method in brief: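 Fluorescence at 535 nm (excitation 380 nm) reported loss of 1-AMA binding to horse-spleen apoferritin (10 uM) in PBS with 50% saturated 1-aminoanthracene, after 10 min room-temperature incubation with compound; values from Hill fits of normalized response.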

Assay [8] concerns the target ATP-dependent DNA helicase Q1 (Homo sapiens) (UniProt P46063). The assay can be described thus: qHTS Validation Assay for Inhibitors of RecQ-Like Dna Helicase 1 (RECQ1) (AID 2353). Put shortly:
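50 nM RECQ1T1 preincubated 15 min with compound in Tris pH 8.0 buffer with MgCl2, DTT, Tween-20 and 2.5 ug/ml poly(dI-dC); started with 200 nM TAMRA/BHQ-2 forked duplex and 2 mM ATP. Unwinding read as fluorescence (525/598 nm), two reads 2 h apart.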

Assay [9] can be described thus: High Content Imaging Cell-Based qHTS for Inhibitors of the mTORC1 Signaling Pathway in MEF (Tsc2-/-, p53-/-) Cells (AID 2666).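 Also: percent of cells scored positive for phospho-rpS6 Ser235/236 immunostaining by imaging.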 Put shortly:
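Phospho-rpS6 (Ser235/236) immunofluorescence, normalized and scored as % positive cells using rapamycin and DMSO controls, was read in empty-vector Tsc2-/-, p53-/- MEFs after 24 h compound exposure at 37 C; propidium iodide counted cells.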

The nature of assay [10]: High Content Imaging Cell-Based qHTS for Inhibitors of the mTORC1 Signaling Pathway in MEF Cells (AID 2667).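 Also: Tsc2-/- p53-/- MEFs stably re-expressing wild-type Tsc2 exposed 24 h; series mostly up to about 38 µM.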 The method in brief:
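WT MEFs (Tsc2-/-, p53-/- re-expressing Tsc2), in DMEM + 10% FBS, were treated with compound for 24 h at 37 C. Cells were then fixed and stained for phospho-rpS6 Ser235/236 with propidium iodide as cell count. Values are % positive cells, with thresholds set against rapamycin-treated cells.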

The nature of assay [11]: qHTS for differential inhibitors of proliferation of Plasmodium falciparum line 3D7 (AID 1876). Also: potency is read from the fitted curve at half-maximal effect.
Assay [12] in a line: qHTS for differential inhibitors of proliferation of Plasmodium falciparum line HB3 (AID 1886).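 Also: parasites grown with compound for 72 h before SYBR Green readout.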 Also: potency is read from the fitted curve at half-maximal effect. The following applies: Potency: Plasmodium falciparum HB3 proliferation inhibition.
Assay [13] in a line: Cytometric Cell-Based qHTS for Inhibitors of the mTORC1 Signaling Pathway in MEF (Tsc2-/-, p53-/-) Cells (AID 2660).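 Also: percent of cells above a phospho-rpS6 to PI ratio cutoff in each well; series mostly up to about 38 µM.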 The method in brief: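 Immunofluorescence qHTS of rpS6 Ser235/236 phosphorylation: MEFs (Tsc2-/-, p53-/-) treated 24 h, 37 C, in DMEM + 10% FBS. Alexa-488 signal normalized to PI count, referenced to rapamycin (7.5 nM) and DMSO; PI cell number recorded for viability.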

Assay [14] in a line: qHTS for differential inhibitors of proliferation of Plasmodium falciparum line D10 (AID 1877).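 Also: parasites grown with compound for 72 h before DNA staining.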 Also: potency is read from the fitted curve at half-maximal effect.
The target of assay [15] is RecQ-like DNA helicase BLM (Homo sapiens) (UniProt P54132). The assay is described as follows: qHTS Validation Assay for Inhibitors of Bloom's syndrome helicase (BLM) (AID 2364). Put shortly: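 50 nM BLM preincubated 15 min at room temperature with compound in pH 8.0 Tris buffer containing 2.5 ug/ml poly(dI-dC); started with 200 nM TAMRA/BHQ-2 forked duplex and 2 mM ATP (final). Unwinding read as TAMRA fluorescence increase, two reads 2 h apart.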

A short description of assay [16]: qHTS Assay for Modulators of Human Peripheral Myelin Protein 22 (PMP22) Expression/Activity (AID 1967; active = well fitted curve in the direction sought with a large enough effect in the signal ratio; the % refers to the signal ratio). Put shortly: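 Luminescence ratio of Pmp22 promoter-driven green luciferase to EF-alpha-driven red luciferase, in engineered mouse MSC80 Schwann cells, served as read-out. Compounds were incubated 24h; untreated cells defined 0% Activity; curves were classified by r2, magnitude and activity.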

Among the data in PubChem BioAssay (NCATS) are Potency and outcome values, retold here.

Inconclusive results are not listed. Active and inactive are the calls of the source. Unless noted, calls follow the shape of the dose curve; as a rule, active = well fitted curve in the direction sought with a large enough effect; inconclusive = small, poorly fitted or top-dose-only effect, or another doubt; inactive = no such curve, though single readings can be large; an effect the other way counts as inactive or inconclusive.

Chain of ATP-dependent DNA helicase Q1 (Homo sapiens) (P46063 whole entry, looked up): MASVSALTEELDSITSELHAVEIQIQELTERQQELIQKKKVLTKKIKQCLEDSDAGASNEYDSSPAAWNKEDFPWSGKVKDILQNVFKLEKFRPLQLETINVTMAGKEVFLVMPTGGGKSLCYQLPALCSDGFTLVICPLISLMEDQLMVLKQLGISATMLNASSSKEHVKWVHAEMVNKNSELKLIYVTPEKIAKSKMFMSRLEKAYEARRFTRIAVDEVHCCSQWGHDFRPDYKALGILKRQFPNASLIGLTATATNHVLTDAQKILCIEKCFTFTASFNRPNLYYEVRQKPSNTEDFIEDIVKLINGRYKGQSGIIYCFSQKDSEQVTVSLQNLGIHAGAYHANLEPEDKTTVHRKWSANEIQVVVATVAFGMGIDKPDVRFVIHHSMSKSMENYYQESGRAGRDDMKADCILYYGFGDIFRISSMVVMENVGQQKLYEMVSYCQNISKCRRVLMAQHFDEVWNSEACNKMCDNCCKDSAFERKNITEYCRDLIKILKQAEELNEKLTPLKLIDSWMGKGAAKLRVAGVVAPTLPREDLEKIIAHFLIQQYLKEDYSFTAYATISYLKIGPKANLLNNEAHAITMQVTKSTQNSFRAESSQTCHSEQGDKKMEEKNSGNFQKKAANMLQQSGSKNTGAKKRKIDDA
Chain of RecQ-like DNA helicase BLM (Homo sapiens) (P54132 whole entry, looked up): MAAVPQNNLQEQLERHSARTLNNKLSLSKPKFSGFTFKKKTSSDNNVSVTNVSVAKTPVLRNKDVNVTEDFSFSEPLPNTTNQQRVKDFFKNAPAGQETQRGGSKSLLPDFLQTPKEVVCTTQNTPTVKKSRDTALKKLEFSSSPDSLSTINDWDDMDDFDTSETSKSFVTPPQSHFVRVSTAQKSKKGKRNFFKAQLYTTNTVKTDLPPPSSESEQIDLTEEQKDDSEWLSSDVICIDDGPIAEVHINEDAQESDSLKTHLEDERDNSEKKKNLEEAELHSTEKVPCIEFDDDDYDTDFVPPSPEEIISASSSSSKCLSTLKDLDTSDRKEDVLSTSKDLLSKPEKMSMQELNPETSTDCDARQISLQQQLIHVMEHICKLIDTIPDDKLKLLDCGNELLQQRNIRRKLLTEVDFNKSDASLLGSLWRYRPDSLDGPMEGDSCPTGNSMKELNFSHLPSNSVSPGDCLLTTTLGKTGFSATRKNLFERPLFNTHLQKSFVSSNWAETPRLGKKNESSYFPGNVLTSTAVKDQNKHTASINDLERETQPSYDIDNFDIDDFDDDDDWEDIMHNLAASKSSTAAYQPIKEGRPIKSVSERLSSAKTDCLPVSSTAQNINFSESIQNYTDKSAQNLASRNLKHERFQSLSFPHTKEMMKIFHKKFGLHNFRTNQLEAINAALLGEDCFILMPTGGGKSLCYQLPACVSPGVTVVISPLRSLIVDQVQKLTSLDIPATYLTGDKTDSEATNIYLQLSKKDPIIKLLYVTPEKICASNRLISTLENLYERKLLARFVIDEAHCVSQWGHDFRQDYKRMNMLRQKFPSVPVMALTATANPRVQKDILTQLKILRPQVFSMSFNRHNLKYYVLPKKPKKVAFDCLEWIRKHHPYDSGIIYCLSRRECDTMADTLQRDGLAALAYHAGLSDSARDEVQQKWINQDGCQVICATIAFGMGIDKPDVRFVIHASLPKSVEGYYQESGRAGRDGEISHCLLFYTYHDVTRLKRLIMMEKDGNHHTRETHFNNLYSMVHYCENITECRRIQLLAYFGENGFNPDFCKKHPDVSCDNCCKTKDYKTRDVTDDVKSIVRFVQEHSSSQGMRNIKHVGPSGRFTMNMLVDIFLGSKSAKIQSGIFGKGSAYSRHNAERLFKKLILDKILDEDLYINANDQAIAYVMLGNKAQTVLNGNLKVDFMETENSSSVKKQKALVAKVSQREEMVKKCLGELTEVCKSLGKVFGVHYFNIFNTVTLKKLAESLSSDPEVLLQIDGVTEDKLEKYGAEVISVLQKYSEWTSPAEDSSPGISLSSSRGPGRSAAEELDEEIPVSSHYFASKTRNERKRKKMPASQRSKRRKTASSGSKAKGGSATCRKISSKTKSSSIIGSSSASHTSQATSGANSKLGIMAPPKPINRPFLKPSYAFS
Chain of Ferritin light chain (Equus caballus) (P02791 2-175 limits assumed): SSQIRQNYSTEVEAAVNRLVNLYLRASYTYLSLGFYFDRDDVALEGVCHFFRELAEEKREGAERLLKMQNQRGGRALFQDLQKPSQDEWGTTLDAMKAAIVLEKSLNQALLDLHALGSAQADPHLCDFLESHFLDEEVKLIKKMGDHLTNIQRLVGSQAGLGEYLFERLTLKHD
Chain of DNA repair nuclease/redox regulator APEX1 (Homo sapiens) (P27695 whole entry, looked up): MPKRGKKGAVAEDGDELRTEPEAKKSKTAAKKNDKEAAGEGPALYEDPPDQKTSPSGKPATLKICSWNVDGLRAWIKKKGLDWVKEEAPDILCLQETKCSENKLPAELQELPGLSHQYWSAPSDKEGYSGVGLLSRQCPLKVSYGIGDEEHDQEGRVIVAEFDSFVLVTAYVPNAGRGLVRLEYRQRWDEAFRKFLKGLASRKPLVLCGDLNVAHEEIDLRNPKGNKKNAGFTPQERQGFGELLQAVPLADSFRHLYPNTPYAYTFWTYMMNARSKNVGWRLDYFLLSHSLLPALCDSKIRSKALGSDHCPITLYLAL

For `CN=c1nc(-c2ccccc2)n(-c2ccccc2)s1`, the Potency result in [1], in assay [2], in assay [5], in assay [7], in assay [8] and in [9] was “inactive” each time. Further, in assay [10], the Potency entry is “inactive”. Also, the Potency in assay [3], in assay [4] and in assay [6] was 10 µM (active) in each case.
For the compound `COc1ccccc1N1CCN(CCCCNS(=O)(=O)c2cccc3c(N(C)C)cccc23)CC1`, the Potency result in assay [1], in assay [2], in [7], in assay [8] and in assay [9] was “inactive” throughout. Further, the Potency is 7.94 µM (active) in [3]; 14.1 µM (active) in [4]; 10 µM (active) in [11]; 10 µM (active) in assay [5]; 3.55 µM (active) in [6]; 12.6 µM (active) in [12]. Moreover, in assay [13], the outcome was inactive.
For `CN1CCc2cc(NC(=O)Nc3cccnc3)ccc21`, the Potency result in assay [1], in [2], in assay [11], in [14], in assay [5] and in [7] was “inactive” throughout. Besides, the Potency result in assay [8], in [9] and in assay [10] was “inactive” in each case. Further, in [13], the compound was called inactive.
For `CN(C)CCC(c1ccc(Cl)cc1)c1ccccn1` (stereo not drawn), the Potency result in assay [1], in [2], in assay [14], in assay [12], in assay [7] and in assay [8] was “inactive” in each case. Also, the Potency result in [15], in [9] and in assay [10] was “inactive” each time. Besides, in assay [13], the outcome was inactive.
As for `CN(C)c1nc2c(Br)c(Br)c(Br)c(Br)c2[nH]1`, the Potency entry in assay [1], in assay [2], in assay [3], in assay [4], in assay [11] and in assay [5] was “inactive” throughout. Moreover, the Potency entry in assay [8] and in assay [9] was “inactive” in each case. Also, the result in [13] was inactive.
As for `O=C(c1cc(O)c(O)c([N+](=O)[O-])c1)c1ccccc1F`, the Potency result in assay [1], in [2], in assay [11], in assay [14], in assay [5] and in [12] was “inactive” each time. Besides, the Potency entry in assay [8], in assay [9] and in [10] was “inactive” each time. Further, in [13], the call was inactive.
Turning to `N.N.O=C(O)C1(C(=O)O)CCC1.[Pt]`, the Potency result in assay [1], in assay [2], in assay [5], in assay [7] and in assay [8] was “inactive” throughout. For the same compound, the values for the Potency in [11] and in assay [6] were 12.6 µM (active) and 10 µM (active), respectively.
Turning to `CCN1/C(=C/C(C)=O)Sc2ccc(OC)cc21`, the Potency entry in assay [1], in [2], in assay [14], in [5], in [7] and in assay [8] was “inactive” in each case. The Potency entry in [9] and in assay [10] was “inactive” in each case. The Potency in assay [6] was 14.1 µM (active). In addition, the result in assay [13] was inactive.
Take `O=c1[nH]c2cc([N+](=O)[O-])c([N+](=O)[O-])cc2[nH]c1=O`: the Potency result in assay [1], in assay [2], in assay [3], in assay [4], in assay [11] and in [14] was “inactive” in each case. Besides, the Potency entry in assay [5], in [12], in assay [7], in assay [8], in assay [9] and in [10] was “inactive” in each case. Also, the compound was called inactive in assay [16] and in assay [13].
`Cn1cc(C2=C(c3ccc(Cl)cc3Cl)C(=O)NC2=O)c2ccccc21`: the Potency in assay [1] was 35.5 µM (active); in assay [3], 10 µM (active); in assay [6] it was 7.08 µM (active). Further, the Potency result in assay [2], in assay [15], in assay [9] and in [10] was “inactive” throughout. In addition, in assay [13], the result was inactive.
With `CN(C)c1nc(N)c(C(=O)N=C(N)N)nc1Cl`, the Potency result in assay [1], in assay [2], in assay [5], in [7], in assay [8] and in assay [15] was “inactive” throughout. For the same compound, the Potency result in assay [9] and in assay [10] was “inactive” each time. The Potency in assay [4] was 12.6 µM (active); in [11], 10 µM (active); in [14], 11.2 µM (active); in assay [6], 12.6 µM (active); in assay [12], 12.6 µM (active). The compound was classed as inactive in assay [16] and in [13].
On to `COc1cc(OC)c(/C=C2/C(=O)Nc3ccccc32)c(OC)c1`, for which the Potency entry in assay [1], in assay [2], in [14], in assay [5], in assay [8] and in assay [9] was “inactive” in each case. Besides, the Potency result in assay [10] is “inactive”. Also, the call in [13] was inactive.
